SMILES strings stand for the structures. Hit rate of the full screen: of about 310,000 compounds, about 14,000 (4.5%) showed an effect of 50% or more. Effects have a minus sign here. Only a selection was taken, and strong results are over-represented in it overall.
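Further: peak tail current of the secondary pulse compared with the same well before compound.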

This test deals with human ether-à-go-go-related gene (hERG) potassium channel (human, UniProt Q12809). The experiment in a line: primary screen, population patch clamp on CHO cells stably expressing hERG; higher = less effect of the substance.
Chain of human ether-à-go-go-related gene (hERG) potassium channel (Q12809 whole entry, looked up): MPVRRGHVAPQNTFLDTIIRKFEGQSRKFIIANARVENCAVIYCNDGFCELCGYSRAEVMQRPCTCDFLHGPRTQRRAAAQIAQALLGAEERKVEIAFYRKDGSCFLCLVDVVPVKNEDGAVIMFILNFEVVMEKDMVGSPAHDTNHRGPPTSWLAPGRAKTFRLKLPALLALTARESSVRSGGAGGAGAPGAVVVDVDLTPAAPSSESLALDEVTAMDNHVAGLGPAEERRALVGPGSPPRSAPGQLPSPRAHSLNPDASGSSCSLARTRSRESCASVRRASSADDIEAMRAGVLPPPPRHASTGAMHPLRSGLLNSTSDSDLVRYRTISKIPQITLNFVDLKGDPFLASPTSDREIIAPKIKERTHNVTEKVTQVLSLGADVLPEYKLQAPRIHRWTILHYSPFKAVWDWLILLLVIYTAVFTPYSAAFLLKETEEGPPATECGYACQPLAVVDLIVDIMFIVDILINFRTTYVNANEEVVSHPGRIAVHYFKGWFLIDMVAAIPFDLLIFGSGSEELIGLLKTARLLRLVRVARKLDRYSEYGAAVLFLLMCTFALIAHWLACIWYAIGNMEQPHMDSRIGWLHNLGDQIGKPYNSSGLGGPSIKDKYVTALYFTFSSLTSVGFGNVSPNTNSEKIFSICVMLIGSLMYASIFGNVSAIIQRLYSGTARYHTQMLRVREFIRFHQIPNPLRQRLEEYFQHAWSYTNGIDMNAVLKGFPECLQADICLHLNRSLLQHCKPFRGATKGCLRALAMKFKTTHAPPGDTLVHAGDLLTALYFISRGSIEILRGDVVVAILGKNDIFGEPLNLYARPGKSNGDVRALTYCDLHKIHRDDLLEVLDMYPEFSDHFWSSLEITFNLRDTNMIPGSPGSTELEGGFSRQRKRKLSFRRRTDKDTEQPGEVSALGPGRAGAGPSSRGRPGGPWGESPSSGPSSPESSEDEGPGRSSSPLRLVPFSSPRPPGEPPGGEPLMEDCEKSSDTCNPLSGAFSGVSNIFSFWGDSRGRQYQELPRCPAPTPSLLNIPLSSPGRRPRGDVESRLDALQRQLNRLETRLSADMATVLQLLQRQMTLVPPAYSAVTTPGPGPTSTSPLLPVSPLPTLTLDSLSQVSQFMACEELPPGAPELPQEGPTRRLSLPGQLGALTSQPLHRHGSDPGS
Turning to `Cc1noc(C)c1COC(=O)/C=C/c1ccc(Cl)cc1`, the “hERG current change (%, negative = inhibition) at 10uM” value is 0.131%.

As to `CCOc1ccc(NC(=O)CCN2CCN(c3ccccc3OC)CC2)cc1`, the “hERG current change (%, negative = inhibition) at 10uM” value was -33.8%.

As to `COC(=O)c1cc(-c2cccc([N+](=O)[O-])c2)c2c(=O)[nH]c(=O)n(C)c2n1`, the “hERG current change (%, negative = inhibition) at 10uM” value was 6.48%.

Take `Cc1noc(C)c1CCC(=O)NC1CCCN(Cc2ccc(CC(C)C)cc2)C1` (stereo not shown): the “hERG current change (%, negative = inhibition) at 10uM” value is given as -66.8%.

Consider `O=C(COc1ccc(Nc2ccccc2)cc1)Nc1ccncc1`, for which the “hERG current change (%, negative = inhibition) at 10uM” value amounted to -30.1%.

Take `CCOc1ccc2[nH]c(=O)c(CN(CCO)C(=O)c3ccc(OC)c(OC)c3)cc2c1`: the “hERG current change (%, negative = inhibition) at 10uM” value is given as -0.583%.

In the case of `CCCCCn1c(CN2CCN(C(=O)c3ccco3)CC2)nc2c1c(=O)n(C)c(=O)n2C`, the “hERG current change (%, negative = inhibition) at 10uM” value is -60.5%.

For the compound `Cl.O=C1c2cccc3c2[C@H](CCC3)CN1[C@@H]1CN2CCC1CC2`, the “hERG current change (%, negative = inhibition) at 10uM” value is recorded as -46.2%.

For the compound `COc1ccc(OCC(=O)N2CCN(CC3CC4C=CC3C4)CC2)cc1` (stereo not shown), the “hERG current change (%, negative = inhibition) at 10uM” value was determined as -26.6%.

`CCCCN(CC)C(=O)C1CCC(=O)N(c2ccc(OC)cc2)C1c1ccc(OC)c(OC)c1` (stereo not shown): the “hERG current change (%, negative = inhibition) at 10uM” value was -10.2%.

`OCC(O)C1OC(Nc2ccc(Br)cc2)C(O)C1O` (stereo not shown): the “hERG current change (%, negative = inhibition) at 10uM” value is 16.7%.

Take `O=C(C1CCOCC1)N1CCCC(N2CCN(c3cccc(C(F)(F)F)c3)CC2)C1` (stereo not shown): the “hERG current change (%, negative = inhibition) at 10uM” value is given as -12.9%.

For `CCN1C(=S)N[C@@H](c2cccs2)C(C(=O)OC)=C1C`, the “hERG current change (%, negative = inhibition) at 10uM” value was found to be 4.42%.

On to `Cc1ccccc1CC1(CO)CCCN(C(=O)c2cc(-c3ccccc3)no2)C1` (stereo not shown), for which the “hERG current change (%, negative = inhibition) at 10uM” value is given as 2.91%.

Take `CN(CC(=O)N1CCc2ccccc21)S(=O)(=O)c1cccs1`: the “hERG current change (%, negative = inhibition) at 10uM” value is given as -22%.

For the compound `COc1ccc(N2CCN(C(=O)CC(NC(N)=O)c3cccc(Oc4ccccc4)c3)CC2)cc1` (stereo not shown), the “hERG current change (%, negative = inhibition) at 10uM” value is listed as -7.97%.

Consider `OCCN(CCO)c1ncnc2c1sc1nc(N3CCOCC3)c3c(c12)CCCC3`, for which the “hERG current change (%, negative = inhibition) at 10uM” value was -13.3%.

`Cc1cc(N2CCN(C(=O)c3ccco3)CC2)c2ccccc2n1`: the “hERG current change (%, negative = inhibition) at 10uM” value is given as -71.8%.

As for `CC1CCCCN1Cc1c(O)ccc2c(=O)c(-c3ccc(Cl)cc3)coc12` (stereo not shown), the “hERG current change (%, negative = inhibition) at 10uM” value is -69.1%.

As to `Cc1ccc(S(=O)(=O)N2CCOCC2)cc1NC(=O)COC(=O)CCn1c(C)csc1=O`, the “hERG current change (%, negative = inhibition) at 10uM” value came out at 2.85%.

In the case of `O=C(NCc1ccc2c(c1)OCO2)c1cc(-c2ccncc2)nc2ccccc12`, the “hERG current change (%, negative = inhibition) at 10uM” value was -67%.

Regarding `Cc1cccc2c1-c1sc(C(=O)N3CCCCC3)cc1CO2`, the “hERG current change (%, negative = inhibition) at 10uM” value is reported as -18.6%.

`O=C(CN(C(=O)c1csnn1)c1ccc(F)c(Cl)c1)NCc1ccc(F)cc1`: the “hERG current change (%, negative = inhibition) at 10uM” value is 7.3%.

As for `CC(C)c1ccc(OCc2cccc(C(=O)N/N=C/c3cccnc3)c2)cc1`, the “hERG current change (%, negative = inhibition) at 10uM” value is -5.29%.

With `CC1=CC(C)(C)Nc2ccc(OC(=O)c3ccco3)cc21`, the “hERG current change (%, negative = inhibition) at 10uM” value came to -0.0756%.

On to `Cc1nn(Cc2ccc(Cl)cc2)c2sc(C(=O)O)cc12`, for which the “hERG current change (%, negative = inhibition) at 10uM” value turned out to be 31.1%.

Consider `CCOc1ccc(NC(=O)c2nc(SCC)ncc2Cl)cc1`, for which the “hERG current change (%, negative = inhibition) at 10uM” value was 15%.

As to `Nc1nc(SCC(=O)NCCN2CCOCC2)nc2sc3c(c12)CCC3`, the “hERG current change (%, negative = inhibition) at 10uM” value is recorded as -65.9%.

For the compound `CCn1c(Cc2ccccc2)nnc1SCC(=O)Nc1ccc(N2CCOCC2)c(Cl)c1`, the “hERG current change (%, negative = inhibition) at 10uM” value is -5.94%.

Regarding `O=C(NCC1CCCN(Cc2ccccc2F)C1)c1cccc(C(F)(F)F)c1` (stereo not shown), the “hERG current change (%, negative = inhibition) at 10uM” value is recorded as -52.1%.

Take `C/C(CC(=O)Nc1cc(C)ccn1)=N\NC(=O)C(=O)NC(C)C`: the “hERG current change (%, negative = inhibition) at 10uM” value was 12.5%.

Consider `NC(=O)Nc1cc(Cl)ccc1Cl`, for which the “hERG current change (%, negative = inhibition) at 10uM” value is on record as 2.21%.

Regarding `CCOc1ccc(-n2c(SCC(=O)Nc3nccs3)nnc2-c2ccoc2C)cc1`, the “hERG current change (%, negative = inhibition) at 10uM” value is given as -56.1%.

With `Cc1cc(Cl)c(S(=O)(=O)N/N=C/c2ccc3c(c2)OCO3)c(Cl)c1`, the “hERG current change (%, negative = inhibition) at 10uM” value is reported as 2.77%.

As for `COc1ccc(C(NC(=O)CN2CCCCCC2)c2ccc(OC)cc2)cc1`, the “hERG current change (%, negative = inhibition) at 10uM” value was -65.9%.

Consider `COC(=O)c1nc2n(n1)C(c1ccc([N+](=O)[O-])cc1)C(C(=O)Nc1ccc(Cl)cc1)=C(C)N2` (stereo not shown), for which the “hERG current change (%, negative = inhibition) at 10uM” value was found to be 13.5%.

As for `O=C(NNS(=O)(=O)c1ccc([N+](=O)[O-])cc1)c1ccc([N+](=O)[O-])cc1`, the “hERG current change (%, negative = inhibition) at 10uM” value turned out to be 28.6%.

For the compound `CN(C)c1ccc(N/C=C/C(=O)C(C)(C)C)cc1`, the “hERG current change (%, negative = inhibition) at 10uM” value was found to be 15.9%.

For the compound `Cc1ccc(NC(=O)CSc2nnc(C(F)(F)F)n2C)cc1[N+](=O)[O-]`, the “hERG current change (%, negative = inhibition) at 10uM” value is -73.6%.

`CN1CCN(c2ccc([N+](=O)[O-])c(Sc3nncn3C)c2)CC1`: the “hERG current change (%, negative = inhibition) at 10uM” value is given as -9.71%.

In the case of `CC(C)Oc1ccc(S(=O)(=O)N2CCOCC2)cc1NC(=O)CC1OC(=O)c2ccccc21` (stereo not shown), the “hERG current change (%, negative = inhibition) at 10uM” value was -25%.

In the case of `O=C(O)c1ccc(/C=C/c2nc3ccccc3c(=O)[nH]2)cc1`, the “hERG current change (%, negative = inhibition) at 10uM” value was 17.5%.

As for `COC(=O)/C=C1\C(=O)N(c2nc3ccc(OC)cc3s2)C(=S)N1c1ccc(F)cc1`, the “hERG current change (%, negative = inhibition) at 10uM” value came out at -7.23%.

In the case of `COc1cc(OC)cc(C(=O)N[C@H](C(=O)NCc2ccccc2)C(C)C)c1`, the “hERG current change (%, negative = inhibition) at 10uM” value was 7.08%.

Consider `O=C(/C=C\c1ccccc1OC(=O)c1ccccc1F)c1cc2ccccc2o1`, for which the “hERG current change (%, negative = inhibition) at 10uM” value is -3.12%.

For `O=S(=O)(c1ccc(-c2csc(=Nc3ccccc3)n2CCCN2CCOCC2)cc1)N1CCOCC1`, the “hERG current change (%, negative = inhibition) at 10uM” value is -40.9%.

On to `CCc1cccc2c(C(=O)COC(=O)c3cnc(C)cn3)c[nH]c12`, for which the “hERG current change (%, negative = inhibition) at 10uM” value is on record as 2.87%.

`COc1ccc(Cl)cc1NC(=O)CN1CCC(n2nnc3cc(C)ccc32)CC1`: the “hERG current change (%, negative = inhibition) at 10uM” value is -24.2%.

In the case of `COC(=O)c1ccc(N2CCN(C)CC2)c(NC(=O)c2cccs2)c1`, the “hERG current change (%, negative = inhibition) at 10uM” value is listed as -8.75%.

For the compound `O=C(CCC(=O)N(CC(=O)NC1CCCC1)c1ccc(F)cc1)Nc1nccs1`, the “hERG current change (%, negative = inhibition) at 10uM” value is reported as 4.37%.

For the compound `CN1C(C(=O)NCc2ccccc2)CC2Cn3c(nc4cc(Cl)c(Cl)cc43)C21` (stereo not shown), the “hERG current change (%, negative = inhibition) at 10uM” value is -65.6%.

In the case of `Cc1ccc2c(c1)NCC(C(=O)NC1CCC(C)CC1)O2` (stereo not shown), the “hERG current change (%, negative = inhibition) at 10uM” value is recorded as 6.16%.

As to `CCOc1cc(C(=S)N2CCOCC2)ccc1OS(=O)(=O)c1ccccc1`, the “hERG current change (%, negative = inhibition) at 10uM” value was determined as -10%.

As to `O=C(c1ccccc1)c1ccc2c(c1)OCCCO2`, the “hERG current change (%, negative = inhibition) at 10uM” value is given as -5.56%.

Consider `Cc1cccc(N2CCN(C(=O)CCS(=O)(=O)c3ccc4c(c3)oc(=O)n4C)CC2)c1C`, for which the “hERG current change (%, negative = inhibition) at 10uM” value was -51.2%.

For `CCOC(=O)/C=c1\s/c(=C\c2ccc(C(=O)OC)cc2)c(=O)n1CC(=O)Nc1ccccc1.Cl`, the “hERG current change (%, negative = inhibition) at 10uM” value was 19.5%.

For `Cc1ccc(S(=O)(=O)N2CCCC2C(=O)N(C)Cc2cccs2)cc1` (stereo not shown), the “hERG current change (%, negative = inhibition) at 10uM” value is -19.9%.

`Cc1oc(-c2ccccc2F)nc1CN1CCC(C(=O)NC2CC2)CC1`: the “hERG current change (%, negative = inhibition) at 10uM” value is reported as -34.3%.

With `CCCCOC(=O)c1ccc(NC(=O)CSC2=Nc3ccccc3C3CC=NN23)cc1` (stereo not shown), the “hERG current change (%, negative = inhibition) at 10uM” value is recorded as 15.4%.

Consider `CCCNC(=O)C1CCN(c2nc(C)cc(C)n2)CC1`, for which the “hERG current change (%, negative = inhibition) at 10uM” value is listed as 0.749%.

Take `CC(=O)c1cccc(NC(=O)CN(C)Cc2ccc(OC(F)F)cc2)c1`: the “hERG current change (%, negative = inhibition) at 10uM” value is given as -55%.

As to `COc1ccccc1NC(=O)C1(C)Cc2ccccc2C(=O)O1` (stereo not shown), the “hERG current change (%, negative = inhibition) at 10uM” value is given as -10.2%.

Consider `CCOC(=O)c1c(NC(=O)c2cccc(N3C(=O)CCC3=O)c2)sc(C)c1C`, for which the “hERG current change (%, negative = inhibition) at 10uM” value amounted to 5.4%.

Consider `C=CCOc1ccc(CNc2ccc3[nH]c(=O)[nH]c3c2)cc1`, for which the “hERG current change (%, negative = inhibition) at 10uM” value is recorded as 1.57%.

(Values after publication PMC4336329 (PLoS ONE, 2015).)
